From PubChem
BAZ2B inh = BAZ2B (human) inhibition; AlphaScreen BAZ2B-H3K14Ac peptide displacement; 4.4% of 360,000 active; Potency, µM (titrated, usually from 114 µM), for the others: top-dose activity change, negative = inhibition, most hits filed as inhibitors; AID 504333; Q9UIF8; also: % is scaled to controls: 0 for no effect and ±100 for the full control effect; nearly all actives have a fitted effect of over 60% in size
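Multi-concentration screen (max 110 uM) measuring displacement of acetylated histone H3 peptide from BAZ2B by AlphaScreen, using 50 nM protein, 50 nM peptide and 10 ug/mL streptavidin donor plus Ni-chelate acceptor beads.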
JMJD2A Tudor inh = JMJD2A Tudor domain (human) inhibition; O75164; AlphaScreen JMJD2A-Tudor / H3K4me3 peptide binding; Potency, µM (top dose mostly 114 µM), without a hit: at the highest dose activity change, negative = inhibition, most hits filed as inhibitors; 4.4% of 390,000 active; AID 504339; also: % is scaled to controls: 0 for no effect and ±100 for the full control effect; nearly all actives have a fitted effect of over 50% in size
HP1b binding inh = HP1-beta chromodomain-methylated histone interaction inhibition; AID 540317; Potency, µM (titrated, usually from 114 µM), inactives show top-dose activity change, negative = inhibition, hits mostly inhibitors; AlphaScreen HP1-beta / biotin-H3K9me3 peptide binding; P83916; 0.56% of 390,000 active; also: nearly all actives have a fitted effect of over 70% in size
Target sequence (P83916 whole entry, looked up): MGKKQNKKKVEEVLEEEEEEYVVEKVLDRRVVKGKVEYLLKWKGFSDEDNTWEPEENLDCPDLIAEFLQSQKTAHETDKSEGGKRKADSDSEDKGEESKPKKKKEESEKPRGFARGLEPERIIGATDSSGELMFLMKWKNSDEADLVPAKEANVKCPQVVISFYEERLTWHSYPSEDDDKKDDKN
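Compound inhibition of the preformed complex between 50 nM HP1-beta and 50 nM biotinylated H3K9me3 peptide was read by AlphaScreen. Buffer was PBS pH 7.4 with 0.01% Tween-20. Incubations ran 30 min at room temperature, with 10 ug/mL donor/acceptor beads.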
G9a inh = G9a (human) methyltransferase inhibition | Q96KQ7 | G9a H3K9 monomethylation, AlphaScreen, 2 h | Potency, µM (top dose mostly 102 µM), without a hit: top-dose activity, negative = inhibition, actives largely listed as inhibitors | 8.8% of 350,000 active; also: % is scaled to controls: 0 for no effect and ±100 for the full control effect; nearly all actives have a fitted effect of over 75% in size
Target sequence (Q96KQ7 913-1193 limits assumed): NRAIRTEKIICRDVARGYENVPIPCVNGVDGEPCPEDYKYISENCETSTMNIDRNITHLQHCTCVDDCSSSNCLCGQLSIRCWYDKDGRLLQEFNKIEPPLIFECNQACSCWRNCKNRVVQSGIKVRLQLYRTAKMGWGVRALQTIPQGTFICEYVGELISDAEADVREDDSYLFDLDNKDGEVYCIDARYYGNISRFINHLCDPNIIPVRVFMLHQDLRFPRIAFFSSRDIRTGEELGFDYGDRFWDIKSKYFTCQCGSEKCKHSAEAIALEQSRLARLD
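Methyltransferase reactions run at room temperature for 2 h (20 nM enzyme, 500 nM biotin-H3K9 peptide, 20 uM SAM) after a 15 min compound preincubation; product detected by AlphaScreen beads and anti-H3K9me1 antibody.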
L3MBTL1 inh = L3MBTL1 (human) inhibition. Q9Y468. AlphaScreen L3MBTL1–H3K9me1 peptide binding. Potency, µM (titrated, usually from 57.1 µM), for the others: at the top dose activity, negative = inhibition, hits mostly inhibitors. 0.66% of 230,000 active. AID 485360; also: % is scaled to controls: 0 for no effect and ±100 for the full control effect; nearly all actives have a fitted effect of over 60% in size
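Read-out is AlphaScreen signal from streptavidin donor and nickel chelate acceptor beads (10 ug/mL final each) bridging L3MBTL1 (50 nM) and biotinylated K9-monomethylated H3(1-15) peptide (75 nM), after 30 min compound exposure at room temperature.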
The depositor's hits bear a star; [ ] = another dose, or the depositor's remark. Sampled rows, rich in hits. Any-hit rate of the full collection: about 11%. Calls follow the shape of the dose curve; as a rule, active = well fitted inhibition curve with a large enough effect; inconclusive = small, poorly fitted or top-dose-only effect; inactive = no such curve, though single readings can be large or run the other way. Potency is read from the fitted curve at half-maximal effect.

How did COc1cc2[nH]c(=S)n(CC3CCCO3)c(=O)c2cc1OC (centres undefined) do in these assays?
BAZ2B inh: 2.9%; JMJD2A Tudor inh: 79.4µM*; HP1b binding inh: 23.8%; G9a inh: inconclusive

What do the screens show for `CC1CCCN(C(=O)C2CCN(Cc3ccc4c(c3)OCO4)CC2)C1` (centres undefined)?
BAZ2B inh: -32.4%; JMJD2A Tudor inh: 2.24µM*; HP1b binding inh: -35.8%; G9a inh: 50.1µM*

What do the screens show for `Cn1c(NCc2cc(Br)ccc2O)nc2ccccc21`?
BAZ2B inh: 31.4%; JMJD2A Tudor inh: -9.3%; HP1b binding inh: 29.6%; G9a inh: 16.6%; L3MBTL1 inh: 25.7%

What do the screens show for `COC(=O)C1=C(C)N(Cc2ccccc2)C(=NCc2ccco2)N[C@H]1c1ccc(Br)cc1`?
BAZ2B inh: 79.4µM*; G9a inh: 0.4%[12.7 µM]

Results for Nc1ccc(O)cc1C(=O)OCC(=O)C12CC3CC(CC(C3)C1)C2 ?
BAZ2B inh: 50.1µM*; JMJD2A Tudor inh: inconclusive; HP1b binding inh: -19.5%; G9a inh: 31.6µM*; L3MBTL1 inh: inconclusive

Results for COc1cc(C2C(C#N)=C(N)OC3=C2C(=O)CC(C)(C)C3)ccc1OCCN1CCOCC1 (centres undefined) ?
BAZ2B inh: -11.7%; JMJD2A Tudor inh: -14.7%; HP1b binding inh: 22.1%; G9a inh: 50.1µM*; L3MBTL1 inh: 1.1%

What do the screens show for `O=C(NCc1ccc(F)cc1)c1cnc2n(c1=O)CCS2`?
BAZ2B inh: -1.8%; JMJD2A Tudor inh: -20.6%; HP1b binding inh: 24.2%; G9a inh: inconclusive

What do the screens show for `Cc1cc(N2CCN(C)CC2)nc2ccc(NC(=S)N3CCC4(CC3)OCCO4)cc12`?
BAZ2B inh: -13.1%; JMJD2A Tudor inh: -2.5%; HP1b binding inh: 1.2%; G9a inh: 44.7µM*

How did O=C(Cc1ccc([N+](=O)[O-])cc1)N/N=C/c1ccc([N+](=O)[O-])o1 do in these assays?
BAZ2B inh: inconclusive; JMJD2A Tudor inh: -23.1%; HP1b binding inh: 19.3%; G9a inh: inconclusive; L3MBTL1 inh: -14.1%

What do the screens show for `COc1ccc(-c2nnc(SC(C(=O)c3c[nH]c4ccccc34)c3ccccc3)n2N)cc1OC` (centres undefined)?
BAZ2B inh: -38.9%; JMJD2A Tudor inh: inconclusive; HP1b binding inh: 1.8%; G9a inh: 8.91µM*; L3MBTL1 inh: -12.6%

What do the screens show for `C/C(=N\NS(=O)(=O)c1cccc([N+](=O)[O-])c1)c1cccnc1`?
BAZ2B inh: -21.7%; JMJD2A Tudor inh: 7.6%; HP1b binding inh: 20.0%; G9a inh: 31.6µM*; L3MBTL1 inh: -2.2%

What do the screens show for `COc1ccccc1N1CC(C(=O)OCc2nc(N)nc(Nc3ccccc3)n2)CC1=O` (centres undefined)?
BAZ2B inh: 0.7%; JMJD2A Tudor inh: -21.6%; HP1b binding inh: 26.5%; G9a inh: inconclusive; L3MBTL1 inh: 7.2%

How did Cc1nc2cnc(N3CCN(C)CC3)nc2n(C2CC2)c1=O do in these assays?
G9a inh: 8.0%[0.501 µM]

What do the screens show for `Cc1ccc(NC(=O)Cn2c(=O)n(CC3CCCO3)c(=O)c3ccccc32)cc1` (centres undefined)?
BAZ2B inh: -1.8%; JMJD2A Tudor inh: -6.5%; HP1b binding inh: 24.7%; G9a inh: -34.5%[59 µM]

What do the screens show for `CC1(OC(=O)C2CCCC2)C(=O)C=C2C=C(c3ccsc3)N(CC3CC3)C=C2C1=O` (centres undefined)?
BAZ2B inh: inconclusive; JMJD2A Tudor inh: inconclusive; HP1b binding inh: -19.5%; G9a inh: 27.8%[12.7 µM]

Results for Cc1nc2cc(NC(=O)NCc3ccco3)ccc2n1C ?
BAZ2B inh: -6.5%; JMJD2A Tudor inh: -21.4%; HP1b binding inh: 14.8%; G9a inh: -25.0%[59 µM]; L3MBTL1 inh: 11.2%[11.4 µM]

Results for Oc1ccc(Cc2ccccc2)c2cccnc12 ?
JMJD2A Tudor inh: 79.4µM*; HP1b binding inh: 34.1%

Results for Cc1ccc(OCc2cc(=O)n3cc(C)sc3n2)c(C)c1 ?
BAZ2B inh: -2.6%; JMJD2A Tudor inh: 6.0%; HP1b binding inh: 49.3%; G9a inh: 10.1%[59 µM]

What do the screens show for `COc1ccc(C(O)(CCN2CCCCC2)C2CCCCC2)cc1` (centres undefined)?
BAZ2B inh: -1.0%; JMJD2A Tudor inh: -13.2%; HP1b binding inh: 27.7%; G9a inh: 50.1µM*

What do the screens show for `O=C(Nc1ccc(N2CCCC2)c(Cl)c1)c1ccc([N+](=O)[O-])o1`?
BAZ2B inh: 17.8µM*; JMJD2A Tudor inh: 44.7µM*; HP1b binding inh: inconclusive; G9a inh: 25.1µM*

Results for CC1CCN(c2ccc(NC(=O)c3ccc([N+](=O)[O-])o3)cc2)CC1 ?
BAZ2B inh: -31.5%; JMJD2A Tudor inh: -25.5%; HP1b binding inh: -0.7%; G9a inh: 35.5µM*; L3MBTL1 inh: -8.7%

How did Cc1cccc(CCN=c2c([N+](=O)[O-])nn(-c3ccccc3)n2O)c1 do in these assays?
JMJD2A Tudor inh: 50.1µM*; HP1b binding inh: inconclusive; G9a inh: inconclusive

Results for CC(C)Cc1nc2ccc(N)cc2[nH]1 ?
BAZ2B inh: -35.2%; JMJD2A Tudor inh: 22.4µM*; HP1b binding inh: 19.2%; G9a inh: inconclusive; L3MBTL1 inh: -10.5%

Results for CCOc1cc(NC(=O)c2ccccn2)c(OCC)cc1NC(=O)CC(C)C ?
BAZ2B inh: 7.0%; JMJD2A Tudor inh: 20µM*; HP1b binding inh: -9.9%; G9a inh: 11.1%[59 µM]; L3MBTL1 inh: 5.5%

How did CSc1nc(-c2ccco2)nn1C(=O)c1ccc(Cl)cc1 do in these assays?
BAZ2B inh: -22.9%; G9a inh: 79.4µM*

What do the screens show for `Cc1ccc2cc(C)c3nnc(SCC(=O)N4CCN(C(=O)c5ccco5)CC4)n3c2c1`?
BAZ2B inh: -2.0%; JMJD2A Tudor inh: -21.5%; HP1b binding inh: 5.1%; G9a inh: 50.1µM*

How did Cc1ccc(C)c(-n2cc[nH]c2=S)c1 do in these assays?
BAZ2B inh: 6.8%; JMJD2A Tudor inh: 39.8µM*; HP1b binding inh: 22.2%; G9a inh: 2µM*; L3MBTL1 inh: -4.9%

How did Cc1ccccc1Nc1nc(Cl)c(C=O)s1 do in these assays?
BAZ2B inh: 1.4%; JMJD2A Tudor inh: 0.7%; HP1b binding inh: 41.5%; G9a inh: 10.5%; L3MBTL1 inh: 3.8%

How did Cc1c(C)c2ccc(OCC(=O)NCCCn3ccnc3)c(C)c2oc1=O do in these assays?
BAZ2B inh: 79.4µM*; JMJD2A Tudor inh: -14.4%; HP1b binding inh: 49.8%; G9a inh: -0.5%

Results for COc1ccc(S(=O)(=O)Nc2ccccc2)cc1 ?
JMJD2A Tudor inh: -10.1%; HP1b binding inh: 4.9%

Results for Nc1c(-c2nc(-c3ccccc3Cl)no2)nnn1-c1ccccc1F ?
BAZ2B inh: 1.4%; JMJD2A Tudor inh: -13.2%; HP1b binding inh: 23.6%; G9a inh: -9.1%[59 µM]

Results for Cc1cc(NC(=O)CCC(=O)N(CC(=O)NC2CCCC2)Cc2ccc3c(c2)OCO3)no1 ?
BAZ2B inh: -35.1%; JMJD2A Tudor inh: -4.2%; HP1b binding inh: 16.2%; G9a inh: 50.1µM*; L3MBTL1 inh: 1.9%
